The values that follow come from PubChem BioAssay AID623911 (Vanderbilt High Throughput Screening Facility, 2012).

Out of some 2,100 compounds screened, about 770 (37%) were called active. This is one part of the list. Unmarked numbers belong to inactive results.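 Rule for the calls: active = by-eye trace score of 1 for enhancers or -1 for inhibitors, so actives lie on both sides (some results past the limit were not filed as active); inactive = score 0, or 3 fluorescent, or 4 baseline rise.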

Chain of G protein-activated inward rectifier potassium channel 2 (Homo sapiens) + G protein-activated inward rectifier potassium channel 1 (Homo sapiens) (P48051 whole entry, looked up): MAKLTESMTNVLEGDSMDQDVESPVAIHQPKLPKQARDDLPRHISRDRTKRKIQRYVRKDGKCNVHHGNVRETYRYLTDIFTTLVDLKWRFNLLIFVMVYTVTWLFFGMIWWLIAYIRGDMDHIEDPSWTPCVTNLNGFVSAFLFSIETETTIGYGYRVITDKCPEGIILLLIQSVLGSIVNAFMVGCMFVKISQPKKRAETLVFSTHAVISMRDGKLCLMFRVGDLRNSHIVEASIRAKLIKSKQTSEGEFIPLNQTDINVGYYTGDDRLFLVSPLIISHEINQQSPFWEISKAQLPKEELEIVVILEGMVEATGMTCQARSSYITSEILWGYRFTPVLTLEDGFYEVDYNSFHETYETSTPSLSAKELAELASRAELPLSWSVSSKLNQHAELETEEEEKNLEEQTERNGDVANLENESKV
Chain of G protein-activated inward rectifier potassium channel 2 (Homo sapiens) + G protein-activated inward rectifier potassium channel 1 (Homo sapiens) (P48549 whole entry, looked up): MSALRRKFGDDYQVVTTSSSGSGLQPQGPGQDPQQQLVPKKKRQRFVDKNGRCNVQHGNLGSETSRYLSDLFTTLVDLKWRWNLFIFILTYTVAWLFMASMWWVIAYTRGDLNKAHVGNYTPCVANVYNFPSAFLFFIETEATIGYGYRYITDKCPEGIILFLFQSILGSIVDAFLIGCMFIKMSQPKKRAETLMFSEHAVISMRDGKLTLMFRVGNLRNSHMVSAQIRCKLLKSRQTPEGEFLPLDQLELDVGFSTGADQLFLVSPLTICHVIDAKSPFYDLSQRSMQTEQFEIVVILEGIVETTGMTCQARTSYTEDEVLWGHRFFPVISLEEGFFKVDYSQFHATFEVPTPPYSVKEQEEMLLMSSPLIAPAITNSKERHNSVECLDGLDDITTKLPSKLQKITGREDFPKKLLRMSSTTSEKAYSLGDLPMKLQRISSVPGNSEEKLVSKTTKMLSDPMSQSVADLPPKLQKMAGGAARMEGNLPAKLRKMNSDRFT

The assay has as its target G protein-activated inward rectifier potassium channel 2 (Homo sapiens) + G protein-activated inward rectifier potassium channel 1 (Homo sapiens) (UniProt P48051+P48549). As to the kind of experiment: GIRK1/2 thallium flux modulators, retest, confirmation, cell-based, HEK293 rmGlu8/hGIRK1/2, FluoZin-2 (AID 623911). The note with it: HEK293 rmGlu8/hGIRK1/2, thallium flux FluoZin-2; actives lie on both sides; glutamate co-added at its EC20 level.
With `O=C(NC(=S)Nc1ccccc1N1CCOCC1)c1ccco1`, the manual score is 1 (active). Next, `Cc1ccc(CNC(=O)Cc2csc(Nc3nc(=S)[nH]c4ccccc34)n2)cc1`: 0.5; `Cc1ccc(OCC(=O)NC(=S)Nc2cccc(C)n2)cc1`: 0. Next, `O=C(Nc1ccc(Br)cc1)C1CCC(=O)N1Cc1ccccc1Cl` (stereo not given): 0; `COc1ccc(C(C)n2c(C)c3c(C)nnc(C)c3c2C)cc1` (stereo not given): -1 (active); `CC(C)OC(=O)c1c(NS(=O)(=O)c2ccccc2)sc2c1CCCC2`: 1 (active).

For the molecule `CCCCCCn1c(=O)[nH]c2nc3cc(N)ccc3nc2c1=O`, the manual score is 3. Next, `CC(C)(C)C1CCC2(CC1)Nc1cccc3cccc(c13)N2`: 0. The value for `O=C(COc1ccccc1)NNC(=S)NC(=O)c1ccc(Cl)cc1Cl` was 1 (active); that for `COc1cc(OC)c(NC(=O)CCNC(=O)Cn2cnc3ccccc3c2=O)cc1Cl` was 0. Next, `Cc1[nH]n(-c2ccccc2)c(=O)c1N=Nc1nccs1`: 1 (active); `Cc1cc(NC(=O)CSc2nc3ccsc3c(=O)n2NC(=O)c2ccccc2)no1`: 0.

In the case of `CC(C)N(C(=O)CSc1ncnc2sc(-c3ccccc3)cc12)C(C)C`, the manual score was 0. Next, `CCn1c(=S)[nH]c2nc3c(cc2c1=O)CCCC3`: 1 (active). `N#C/C(=C\c1ccc(N2CCOCC2)o1)c1nc2ccccc2[nH]1`: the manual score is 3. For the molecule `CCCN(CCC)C(=O)CSc1nc2ccccc2c(=O)n1C1CCCC1`, the manual score is -1 (active). On to `Cc1cccc(NC(=O)COc2ccc(Br)cc2/C=N/O)c1`, for which the manual score is 0. Next, `COc1ccc(C(=O)NC(=S)N2CCCCC2)cc1`: 2; `CCc1ccc(-c2nc(CN3CCC(C(=O)NCc4ccco4)CC3)c(C)o2)cc1`: -1 (active). With `O=C(NNC(=O)c1cccnc1SCc1cccc([N+](=O)[O-])c1)c1cccnc1`, the manual score is 0. As to `O=C(NN=C1c2ccccc2-c2ccccc21)c1ccccc1Br`, the manual score was 0. Next, `Cc1ccc(S(=O)(=O)n2cnc3cc([N+](=O)[O-])ccc32)cc1C`: 0; `COc1ccccc1N1CCN(Cc2cc(Br)c(O)c3ncccc23)CC1`: 0.5. Next, `COC(=O)c1c(NS(=O)(=O)Cc2ccccc2)sc2c1CCCC2`: 1 (active); `O=C(COc1ccccc1)NC(=S)Nc1ccc2c3c(cccc13)CC2`: 0.5. Next, `CC1CCCN(Cc2cccc(Oc3ccccc3)c2)C1` (stereo not given): 0.5; `Cn1c(=O)c2c(nc(-n3ccnc3)n2Cc2ccccc2)n(C)c1=O`: 0; `O=C(NCc1ccc2c(c1)OCO2)C1CCN(Cc2cnn(-c3ccccc3)c2-n2cccc2)CC1`: -1 (active).

`Cc1cc(NC(=O)c2c(F)cccc2Cl)n(-c2nc3ccccc3[nH]2)n1`: the manual score is 0. Next, `Cc1cccc2cc(/C=C3\N=C(c4ccccc4)OC3=O)c(N3CCOCC3)nc12`: 3; `CCOc1cc(N2CCOCC2)c(OCC)cc1NC(=O)COC(=O)CCc1c[nH]c2ccccc12`: 0.

Take `COCCN(C(=O)Cc1cccs1)C(C(=O)NCc1ccc(OC)cc1)c1ccccc1` (stereo not given): the manual score was 0. Next, `CCCCCCCCCn1c2c(c(=N)c3c1CCC3)CCC2`: -1 (active); `COc1ccc(-c2nnc3sc(C4CCCCC4)nn23)cc1OC`: 0. For `CCOc1[nH]n(-c2ccc(Cl)cc2)c(=O)c1C=Nc1ccc(Cl)cc1`, the manual score is 0. The value for `CC(C)n1c(=S)[nH]c2ccccc2c1=O` was 1 (active).

In the case of `COc1cccc(NC(=O)Cn2cc(C#N)c3ccccc32)c1`, the manual score is 1 (active).

For the molecule `CC(C)c1ccc2occ(-c3nn[nH]n3)c(=O)c2c1`, the manual score was 0. In the case of `CCCCNC(=S)NC(=O)c1ccc([N+](=O)[O-])cc1`, the manual score was 1 (active). For the molecule `CC(C)(C)c1csc(NC(=O)c2ccc3nccnc3c2)n1`, the manual score is 0.

Regarding `Cc1onc(-c2ccccc2)c1C(=O)NC(=S)Nc1sc2c(c1C#N)CCCC2`, the manual score was 1 (active).

`Cc1cccc(C(=O)NC(=S)Nc2ccccc2C(F)(F)F)c1`: the manual score was 0. The value for `CC1CCN(C(C(=O)Nc2ccc3c(c2)OCO3)c2ccccc2)CC1` (stereo not given) was -1 (active); that for `CC/C(=N\NC(=S)Nc1cc(C)ccc1C)c1ccc(OC(F)F)cc1` was 0. As for `COc1ccc(C)cc1NC(=O)NCCC1=CCCCC1`, the manual score is 1 (active). The value for `Cc1ccc2nc(NC(=S)NC(=O)c3cccs3)sc2c1` was 0; that for `O=C(Nc1nc(-c2ccccn2)cs1)c1ccc(Br)s1` was 0.

In the case of `C/C(=N\NC(=S)NC(C)C)c1ccc(Cl)s1`, the manual score is 1 (active).

Turning to `COCCCNc1c2c3c(cccc3[nH]c1=O)C(=O)c1ccccc1-2`, the manual score is 3. The value for `CC(/C=N/NC(=O)c1c(Br)cnn1C)=C\c1ccccc1` was 0.5. As for `CCOC(=O)/C(=C/C=C1\Sc2ccccc2N1CC)C(C)=O`, the manual score was 3.

On to `Cn1c(NCc2cccc(Br)c2)nc2ccccc21`, for which the manual score was -1 (active). Next, `O=C(NC(=S)N1CCCc2ccccc21)c1ccc(Cl)cc1`: 1 (active); `Cc1nccn1CCc1nc(N)nc(N)n1`: 0; `O=C1c2cccc3c(O)ccc(c23)C(=O)N1Cc1ccccc1`: 3. The value for `CC(C)CCn1c(S(=O)(=O)O)nc2ccccc21` was 0; that for `CCOc1ccc2nc(/N=C/c3c(C)[nH]n(-c4ccc(C)cc4)c3=O)sc2c1` was 1 (active). The value for `Cc1ccc(C)c(NC(=S)NNC(=O)c2csc3c2CCCC3)c1` was 1 (active).

On to `CS(=O)(=O)Nc1ccc(C2=NN(C(=O)C3CCCCC3)C(c3cccs3)C2)cc1` (stereo not given), for which the manual score is -0.5. As for `O=C(CSc1nc(-c2ccccc2)cc(C(F)(F)F)n1)NCCN1CCOCC1`, the manual score is 0. The value for `CON(c1nc(Cl)nc(N(C)C)n1)S(=O)(=O)c1ccccc1Cl` was -1 (active). As to `COC(=O)c1ccc(CSc2ccc3nnc(-c4ccccc4)n3n2)o1`, the manual score was -1 (active). The value for `Cc1ccc(N=Nc2ccc(O)c3ncccc23)cc1` was 0.

Regarding `Cc1cc(C)c(NC(=O)c2ccc(S(=O)(=O)N(C)C)cc2)c(C)n1`, the manual score was 0. The value for `CCOc1ccccc1N1CCN(C(=O)c2cc3c(s2)CCC3)CC1` was -0.5; that for `CCNS(=O)(=O)c1cc(S(C)(=O)=O)ccc1Cl` was 0. Consider `C=C(C)CNC(=S)Nc1nc2c(cc1C(=O)OCC)CCCC2`, for which the manual score was 1 (active). Next, `CC(C)Cn1cnc2sc3c(c2c1=N)CCCC3`: -1 (active); `CCC(=O)Nc1nc2ccc3nc(C)sc3c2s1`: 0. The value for `CC(=O)c1c(C)[nH]c(C(=O)COc2cc(C)cc(C)c2)c1C` was 0.
